According to PubChem BioAssay (NCATS):
Records with an inconclusive call do not appear. Active and inactive are the calls of the source. Calls come from the whole dose curve; as a rule, active = well fitted curve in the direction sought with a large enough effect; inconclusive = small, poorly fitted or top-dose-only effect, or another doubt; inactive = no such curve, though single readings can be large; an effect the other way counts as inactive or inconclusive.

Key:
[1] = NS1 protein of Zika virus - qHTS assay to identify small molecule inhibitors in human HEK 293 cells (AID 1347053); conditions: HEK293 ZIKV MR766 infection, NS1 TR-FRET, 24 h; series mostly up to 46.1 µM; note: nearly all actives have a fitted effect of over 55% in size
Summary of the method: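 TR-FRET signal from two anti-ZIKV NS1 antibodies quantified NS1 in HEK 293 cells 24 h after MR766 infection at MOI = 0.5; compounds were added 1 h before virus. Uninfected cells and infected cells defined the NS1 normalization range.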

[2] = qHTS of pediatric cancer cell lines to identify multiple opportunities for drug repurposing: Primary screen for TC32 cells (AID 1347089); conditions: TC32 Ewing sarcoma viability, CellTiter-Glo luminescence, 48 h; series mostly up to 45.8 µM; note: nearly all actives have a fitted effect of over 60% in size
Summary of the method: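 Luminescent ATP read-out (CellTiter-Glo) of metabolically active TC32 cells after 48 h exposure. Concentration-response curves came from 11-point (MIPE, 0.78 nM–46 µM) or 8-point (NPC, 0.59 nM–46 µM) primary titrations; follow-up used 11 points.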

[3] = qHTS of pediatric cancer cell lines to identify multiple opportunities for drug repurposing: Primary screen for DAOY cells (AID 1347090); conditions: DAOY medulloblastoma viability, CellTiter-Glo luminescence, 48 h; series mostly up to 46 µM; note: nearly all actives have a fitted effect of over 55% in size
Summary of the method: (§1)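 Eight- or eleven-point concentration series, 48 h treatment at 37 degrees C in growth media; readout CellTiter-Glo luminescence. Potency and efficacy were taken from the concentration-response curves.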

[4] = qHTS of pediatric cancer cell lines to identify multiple opportunities for drug repurposing: Primary screen for SJ-GBM2 cells (AID 1347091); conditions: SJ-GBM2 viability, CellTiter-Glo luminescence, 48 h; series mostly up to 46 µM
Summary of the method: as §1
Potency is the fitted concentration of half-maximal effect.

SMILES	Potency [1]	Potency [2]	Potency [3]	Potency [4]
O=C(Nc1cccc(Nc2ncc(Br)c(NCCc3cnc[nH]3)n2)c1)N1CCCC1	10500 nM (active)	930 nM (active)	18700 nM (active)	5900 nM (active)
CCC(C(=O)O)C1CCC(C)C(C(C)C(O)C(C)C(=O)C(CC)C2OC3(C=CC(O)[C@@]4(CC[C@](C)(C5CC[C@@](O)(CC)C(C)O5)O4)O3)C(C)CC2C)O1 (stereo partly specified)	1660 nM (active)	5230 nM (active)	11800 nM (active)	11800 nM (active)
N=c1ccn2c(n1)O[C@H]1[C@@H](O)[C@@H](CO)O[C@H]12	inactive	1040 nM (active)	–	–
COc1cc([C@@H]2c3cc4c(cc3[C@H](O)[C@H]3COC(=O)[C@@H]23)OCO4)cc(OC)c1OC	264 nM (active)	739 nM (active)	118 nM (active)	66.2 nM (active)
O=C(c1ccc(F)cc1)N1CCC[C@H](c2nc(-c3ccc(F)cc3)no2)C1	inactive	inactive	inactive	–
CC(N[C@H]1CCCC[C@H]1NC(=O)c1ccc(Cl)cc1)c1cccc2ccccc12 (stereo partly specified)	inactive	inactive	29.6 nM (active)	–
COc1ccc(C(C)=O)c(O)c1	inactive	inactive	1870 nM (active)	inactive
CN1[C@H]2CC(OC(=O)[C@@H](CO)c3ccccc3)C[C@H]1[C@H]1O[C@H]12 (stereo partly specified)	inactive	inactive	inactive	inactive
C=CC1=C(C(=O)O)N2C(=O)[C@@H](NC(=O)C(=NO)c3csc(N)n3)[C@H]2SC1	inactive	inactive	inactive	inactive
O=C1NC(=O)C(=Cc2ccc3nccc(-c4ccncc4)c3c2)S1	743 nM (active)	523 nM (active)	235 nM (active)	93.5 nM (active)
